Inhibition data for 44 compounds are collected here from PubChem BioAssay AID740 (SRMLSC, 2007).

Among all 96,000 compounds or so, about 65 (0.07%) were called active. This is one part of a sample in which actives are shown more often than they occur. Unmarked numbers belong to inactive results. No stated cut-off is given here; in the data, active means inhibition above about 25%; inactive means the rest.

This test is described as follows: unspecified inhibition readout at 50 µM (AID 740). To be noted: unspecified screen; stronger effect = higher value.
For the compound `O=C(CCS(=O)(=O)c1cccc2nsnc12)NCc1ccccc1Cl`, the inhibition was 79.1% (active).
Under `CC(=O)Nc1cccc(C(=O)Nc2ccccc2C(=O)O)c1` stands 0.32%; under `CC(C)c1ccc(C(=O)N(c2ccccn2)C(C)c2ccco2)cc1` (centres undefined), 4.01%.
`Cc1nc2nc(-c3ccccc3)[nH]n2c(=O)c1Cc1ccccc1`: the inhibition is 62% (active).
On to `CC(=O)N=C1SC2CS(=O)(=O)CC2N1c1c(Cl)cccc1Cl` (centres undefined), for which the inhibition is 0.54%.
Under `CC(NC(=O)c1ccc(NS(C)(=O)=O)cc1)c1ccccc1` (centres undefined) stands 1.26%; under `Cc1nc(SCC(=O)c2ccccc2)n[nH]1`, 0.25%.
Under `CCc1c(C)nc2[nH]nc(NC(=O)C(F)(F)F)n2c1=O` stands 1.45%; under `CCC(C)NC(=O)Cn1nc([N+](=O)[O-])c(Cl)c1C` (centres undefined), 0.92%.
On to `O=C(c1cc(-c2ccc(Cl)cc2)n(-c2ccc(Cl)cc2Cl)n1)N1CCOCC1`, for which the inhibition is 27.9% (active).
Take `CCOC(=O)C1=C(C)Nc2nc(SC)nn2C1c1ccc(C(=O)OC)cc1` (centres undefined): the inhibition is 0.25%.
The value for `O=C(COc1ccccc1)Nc1ccc(-c2nnc(-c3ccco3)o2)cc1` was “inactive”; that for `C=CCOc1ccc(/C(CC)=N/O)c(OC)c1` was 1.57%; that for `COc1cc(C(=O)N2CCC(c3nc(-c4cccnc4)no3)CC2)cc(OC)c1OC` was “inactive”.
Under `N#Cc1ccccc1NC(=O)COC(=O)c1ccc2c(c1)OCCO2` stands “inactive”; under `Cc1cc(C)n(CC(O)Cn2c(C)c(C)c3ccccc32)n1` (centres undefined), 0.73%.
In the case of `NS(=O)(=O)c1ccc(CCNC(=O)C2CCCCN2S(=O)(=O)c2ccccc2)cc1` (centres undefined), the inhibition was 80.3% (active).
In the case of `CSc1nnc(-c2ccc(Cl)cc2Cl)o1`, the inhibition is 7.66%.
Under `CNC(=O)c1ccc(Oc2ccc(C(=O)NC)cc2)cc1` stands 0.48%.
Under `Cc1ccc(-c2csc3ncn(/N=C/N(C)C)c(=O)c23)o1` stands 0.16%.
With `O=c1[nH]nc(Sc2ncnc3sccc23)n1CCc1ccccc1`, the inhibition is 9.99%.
Under `COCCNC(=O)C(c1ccccc1)N(CCOC)C(=O)Cn1nnc2ccccc21` (centres undefined) stands 37.1% (active).
The value for `O=C(CN(Cc1ccco1)C(=O)c1cc(=O)[nH]c2ccccc12)Nc1ccccc1Br` was 0.68%.
The value for `Cc1nc(C)c(C(=O)C2=C(O)C(=O)N(CCN(C)C)C2c2ccccc2)s1` (centres undefined) was 0.19%; that for `OC(CN1CCOCC1)Cn1c(-c2cccc(Cl)c2)nc2ccccc21` (centres undefined) was 1.12%.
In the case of `CCOC(=O)c1cnc(SCC(=O)N2CCc3ccccc32)nc1N`, the inhibition result is “inactive”.
Under `CCN1CCN(CC(O)COc2ccc(C(C)=O)cc2)CC1` (centres undefined) stands 0.4%.
The value for `COCCCNC(=O)CCn1c(=O)c2ccccc2n(CC(=O)Nc2c(C)cccc2C)c1=O` was 1.13%; that for `O=C1NC2=C(C(=O)c3ccccc32)C(c2ccccc2)N1` (centres undefined) was 0.35%.
Consider `NC(=O)C1(N2CCCCC2)CCN(C(=O)CSc2nc(C(F)(F)F)cc(=O)[nH]2)CC1`, for which the inhibition was 1.15%.
The value for `CC(C)(C)OC(=O)NCCc1nnc(SCc2ccc(Cl)cc2)o1` was 26.6% (active); that for `O=C(O)CCS(=O)(=O)c1nc(-c2cccs2)cc(C(F)(F)F)n1` was “inactive”.
Under `CC(=O)Nc1cc(-c2nn(C)c(=O)c3ccccc23)ccc1N1CCCCC1` stands “inactive”; under `COc1ccc(S(=O)(=O)Nc2ccc(C)cc2)cc1N(C)S(=O)(=O)c1ccc(Cl)cc1`, “inactive”.
For `COc1ccc(C(=O)OCC(=O)Nc2ccc(OC(F)F)cc2)c(OC)c1`, the inhibition entry was “inactive”.
Under `NC(=S)NNc1cccc(Cl)c1` stands “inactive”; under `O=C(c1cnn2c(C(F)(F)F)cc(-c3ccccc3)nc12)N1CCC2(CC1)OCCO2`, 1.61%.
As for `Cc1cc(C(=O)Nc2c(C)n(C)n(-c3ccccc3)c2=O)cs1`, the inhibition was 28.9% (active).
Under `Oc1ccc2oc3c(c2c1)CCCC3` stands “inactive”.
Under `CC1CCCN(C(=O)Nc2cccc(NC(=O)N3CCCC(C)C3C)c2)C1C` (centres undefined) stands 0.11%.
The value for `Cc1sc(-c2ccccn2)nc1OC(=O)c1ccc(Cl)cc1` was “inactive”; that for `COc1ccc(OC)c(C2=NOC(C(=O)Nc3cc(C)nn3-c3ccccc3)C2)c1` (centres undefined) was 48.2% (active).
Take `COc1ccccc1NC(=O)c1cc(C(=O)O)ccc1C(=O)O`: the inhibition entry was “inactive”.
The value for `O=C(Nc1ccc(Cl)cc1)N1CCCC1` was “inactive”.
